Assay results reported in PubChem BioAssay.
Activity calls are given as the source filed them. Unless noted, no rule for the calls is given here.

Legend:
[1] = HepG2 liver cancer cell viability effects, profiling panel, resazurin fluorescence, 24 h, PK04 Diversity Set (AID 1172); settings: higher = more signal; also: test concentration not given here
[2] = basal S. cerevisiae growth modulation, no modifier, primary screen, OD600, strain BY4716, 24 h, basal condition (AID 1173); settings: OD600, 24 h, higher = more signal, called active from +8 up or from −8 down
[3] = MM1S myeloma cell viability, profiling panel, resazurin fluorescence, basal, 24 h, PK04 Diversity Set (AID 1174); settings: higher = more signal, called active from +8 up or from −8 down;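 also: MM1S multiple myeloma cell line; test concentration not given here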
[4] = target: Dihydroorotate dehydrogenase (quinone), mitochondrial (Plasmodium falciparum (isolate 3D7)) (UniProt Q08210); assay: PfDHODH enzyme inhibitors, primary screen, biochemical, C-terminal His tag, absorbance 600 nm (AID 1175); settings: DCIP absorbance 600 nm, higher = more signal, called active from +8 up or from −8 down;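 also: recombinant parasite enzyme with a five histidine tag at its C terminus; test concentration not given here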
Sequence of Dihydroorotate dehydrogenase (quinone), mitochondrial (Plasmodium falciparum (isolate 3D7)) (Q08210 whole entry, looked up): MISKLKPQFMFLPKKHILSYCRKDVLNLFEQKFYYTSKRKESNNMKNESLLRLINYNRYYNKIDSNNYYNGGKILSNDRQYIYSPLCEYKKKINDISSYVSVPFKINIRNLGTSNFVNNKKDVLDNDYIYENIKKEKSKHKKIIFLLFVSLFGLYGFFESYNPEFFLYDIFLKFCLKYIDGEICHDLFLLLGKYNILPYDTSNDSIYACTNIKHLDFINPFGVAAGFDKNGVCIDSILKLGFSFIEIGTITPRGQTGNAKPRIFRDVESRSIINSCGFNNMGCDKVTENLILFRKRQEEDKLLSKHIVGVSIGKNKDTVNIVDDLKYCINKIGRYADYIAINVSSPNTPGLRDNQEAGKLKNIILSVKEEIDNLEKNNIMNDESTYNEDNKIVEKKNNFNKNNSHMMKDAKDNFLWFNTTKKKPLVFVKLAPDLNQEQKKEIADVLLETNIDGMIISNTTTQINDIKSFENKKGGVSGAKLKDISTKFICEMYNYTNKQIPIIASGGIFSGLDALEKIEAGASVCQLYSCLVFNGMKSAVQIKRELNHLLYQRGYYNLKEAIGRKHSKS

[5] = P. aeruginosa biofilm formation inhibitors, primary screen, strain PAO1, LB-PBS medium, absorbance 600 nm (AID 1176); also: test concentration not given here; settings: P. aeruginosa PAO1 growth/biofilm, A600, 12 h; higher = more signal
[6] = S. cerevisiae RM11-1a growth modifiers, primary screen, strain RM11-1a, OD600, basal, 24 h (AID 1177); settings: OD600, 24 h, higher = more signal, called active from +8 up or from −8 down;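 also: cultures grown under basal conditions with no added stressor; test concentration not given here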
[7] = E. coli acrAB mutant growth effects, primary screen, E. coli filamentation inducers, strain DRC39, OD650, 24 h (AID 1178); settings: higher = more signal, called active from +8 up or from −8 down;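 also: growth measured as culture turbidity by optical density at 650 nm; test concentration not given here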
[8] = E. coli acrAB mutant growth effects, primary screen, E. coli filamentation inducers, strain DRC39, OD650, 48 h (AID 1179);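 also: screen aims at cell division blockers that make cells filament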; settings: E. coli DRC39 delta-acrAB growth, higher = more signal, called active from +8 up or from −8 down
[9] = RPMI8226 myeloma cell viability, profiling panel, resazurin fluorescence, basal, 24 h, PK04 Diversity Set (AID 1180); settings: higher = more signal;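 also: RPMI8826 multiple myeloma cell line at 5000 cells per well; test concentration not given here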
[10] = target: E3 ubiquitin-protein ligase XIAP (Homo sapiens) (UniProt P98170); assay: XIAP binders, primary screen, biophysical, small-molecule microarray, fluorescence 635 nm (AID 1181); settings: small-molecule microarray binding, higher = more signal;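 also: score merges 667 nm emission and signal to noise over triplicate slides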
Sequence of E3 ubiquitin-protein ligase XIAP (Homo sapiens) (P98170 whole entry, looked up): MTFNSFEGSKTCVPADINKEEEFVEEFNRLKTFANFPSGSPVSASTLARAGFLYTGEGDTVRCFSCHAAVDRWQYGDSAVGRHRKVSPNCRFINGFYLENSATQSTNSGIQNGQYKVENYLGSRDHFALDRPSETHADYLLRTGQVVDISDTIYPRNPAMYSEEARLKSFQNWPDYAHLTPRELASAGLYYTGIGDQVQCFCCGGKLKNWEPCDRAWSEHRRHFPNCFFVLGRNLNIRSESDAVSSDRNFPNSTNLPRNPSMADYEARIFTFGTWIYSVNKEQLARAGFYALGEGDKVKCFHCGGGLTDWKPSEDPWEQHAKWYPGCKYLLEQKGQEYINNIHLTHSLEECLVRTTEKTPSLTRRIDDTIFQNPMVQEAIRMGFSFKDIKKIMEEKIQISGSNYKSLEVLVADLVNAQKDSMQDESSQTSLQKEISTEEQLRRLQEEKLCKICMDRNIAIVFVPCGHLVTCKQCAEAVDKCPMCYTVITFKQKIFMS

SMILES	z-score [1]	z-score [2]	z-score [3]	composite z-score [4]	z-score [5]	z-score [6]	z-score [7]	z-score [8]	z-score [9]	composite z-score [10]
COC(=O)[C@@]1(Cc2ccccc2)[C@H]2c3cc(C(=O)N4CCCC4)n(Cc4ccccn4)c3C[C@H]2CN1C(=O)c1ccccc1	-1.17	1.32 (inactive)	-1.45 (inactive)	0.553 (inactive)	1.79 (inactive)	0.957 (inactive)	-0.452 (inactive)	-0.551 (inactive)	-2.32	0.0737
O=C1O[C@@H](c2ccccc2)[C@@H](c2ccccc2)N2[C@@H](c3ccccc3OCCO)[C@]3(C(=O)Nc4ccc(C#CCCO)cc43)[C@@H](C(=O)O)[C@H]12	-0.307	-1.28 (inactive)	0.649 (inactive)	-2.05 (inactive)	-0.681 (inactive)	-0.282 (inactive)	0.0701 (inactive)	-0.781 (inactive)	0.183	0.32
CCOC(=O)CCN1C(=O)[C@H]2[C@H]3[C@H](O)[C@H](O)CC(=NOCc4ccccc4)[C@@H]3CC[C@H]2C1=O	-0.0233	-0.949 (inactive)	-0.406 (inactive)	0.404 (inactive)	0.683 (inactive)	-0.172 (inactive)	-0.852 (inactive)	-0.599 (inactive)	-0.103	0.0455
CC(C)CON=C1C[C@@H](O)[C@@H](O)[C@@H]2[C@@H]3C(=O)N(C[C@@H]4CCCO4)C(=O)[C@@H]3CC[C@H]12	0.511	-0.138 (inactive)	-0.594 (inactive)	-0.849 (inactive)	0.884 (inactive)	-0.776 (inactive)	-0.353 (inactive)	0.0723 (inactive)	0.139	-0.174
CO[C@H]1O[C@H](CO)[C@@H](OC(=O)Nc2ccc(C#N)cc2)[C@H](OC(=O)c2cc3ccccc3[nH]2)[C@H]1OC(=O)c1cc2ccccc2[nH]1	-0.115	-1.05 (inactive)	-1.76 (inactive)	-1.68 (inactive)	1.63 (inactive)	-1.67 (inactive)	2.96 (inactive)	2.93 (inactive)	-1.7	-0.0448
C=CCC(OC(C)=O)[C@@H]1[C@@H](N(Cc2cc3ccccc3o2)C(=O)Cc2ccc(F)cc2)c2cc(OCCCO)ccc2N1C(=O)Cc1ccc(OC)cc1 (stereo not given in full)	0.217	-0.449 (inactive)	0.301 (inactive)	-1.66 (inactive)	0.632 (inactive)	-0.711 (inactive)	-0.201 (inactive)	-0.416 (inactive)	-0.115	0.0769
CCOC(=O)CCN1C(=O)[C@H]2[C@H]3[C@H](O)[C@H](O)CC(=NOC[C@@H](O)COCc4ccco4)[C@H]3CC[C@H]2C1=O	-0.749	-11.7 (active)	-0.0452 (inactive)	-2.45 (inactive)	0.0122 (inactive)	-0.788 (inactive)	0.558 (inactive)	-0.899 (inactive)	-0.424	0.123
O=C1[C@H]2[C@H]3[C@H](O)[C@H](O)CC(=NOCc4ccccc4)[C@@H]3CC[C@H]2C(=O)N1Cc1ccccc1	1.38	-0.148 (inactive)	0.85 (inactive)	-0.0807 (inactive)	-0.377 (inactive)	-0.118 (inactive)	0.16 (inactive)	0.71 (inactive)	1.17	0.0512
COC(=O)[C@H](C)NC(=O)[C@@H](C)CO	-1.1	-0.0616 (inactive)	-1.15 (inactive)	0.38 (inactive)	-0.351 (inactive)	0.312 (inactive)	-1.45 (inactive)	-0.489 (inactive)	-0.855	-0.102
CCCC[C@H]1OB(O)C[C@H]2C1=C(C)C[C@H]1C(=O)N(C)C(=O)[C@H]12	-0.539	-2.09 (inactive)	-0.596 (inactive)	-0.829 (inactive)	0.4 (inactive)	-0.776 (inactive)	0.506 (inactive)	0.499 (inactive)	-0.466	-0.256
CC[C@@H](c1ccccc1)n1c(=O)n2n(c1=O)[C@H]1[C@H](O)[C@@H]3O[C@@H]3C(=NOCC(C)C)[C@H]1CC2	-0.0871	0.747 (inactive)	-0.349 (inactive)	0.777 (inactive)	-0.413 (inactive)	0.49 (inactive)	0.258 (inactive)	-1.31 (inactive)	0.0402	-0.0525
CCOC(=O)NN=C1C[C@@H](O)[C@@H](O)[C@@H]2[C@@H]3C(=O)N(C[C@@H]4CCCO4)C(=O)[C@@H]3CC[C@@H]12	0.208	0.623 (inactive)	-0.307 (inactive)	-0.851 (inactive)	-0.674 (inactive)	0.664 (inactive)	0.914 (inactive)	1.4 (inactive)	0.0557	0.0432
C[C@@H]1CCC2C(=O)N(Cc3ccccc3)C[C@@H](O)CN2[C@H]1c1ccc(Br)cc1 (stereo not given in full)	0.644	-5.68 (inactive)	0.726 (inactive)	-1.3 (inactive)	0.924 (inactive)	-1.71 (inactive)	0.957 (inactive)	-1.25 (inactive)	0.39	-0.0009
